The nature of assay [1]: qHTS RealTime-Glo MT Cell Viability Assay in HepG2 cells - 40 hour (AID 1224870). Note: nearly all actives have a fitted effect of over 50% in size. Summed up:
(§1)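 HepG2 cells (600/well) mixed with RealTime-Glo MT reagent, settled 5 h at 37 C/5% CO2 before compound addition. Nonlytic NanoLuc luminescence from viable-cell prosubstrate reduction read repeatedly during 40 h treatment at 37 C.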

The nature of assay [2]: qHTS RealTime-Glo MT Cell Viability Assay in HEK293 cells - 16 hour (AID 1224872). Note: nearly all actives have a fitted effect of over 50% in size. Summed up: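 Cells + reagent dispensed (600 cells/well, HEK293) → 5 h at 37 C/5% CO2 → 23 nL compound in DMSO pinned → 40 h at 37 C → luminescence read at 0, 8, 16, 24, 32, 40 h.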
Assay [3] in a line: qHTS RealTime-Glo MT Cell Viability Assay in HepG2 cells - 8 hour (AID 1224873). Note: nearly all actives have a fitted effect of over 55% in size. The procedure, abridged: as §1
(In general: Quantitative high-throughput screening tests each substance at several concentrations.)

Assay [4] can be described thus: qHTS RealTime-Glo MT Cell Viability Assay in HEK293 cells - 40 hour (AID 1224874). Note: nearly all actives have a fitted effect of over 50% in size. The conditions noted are these: RealTime-Glo luminescence; max response: active compounds read low. The procedure, abridged:
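600 cells/well were plated with the nonlytic NanoLuc/prosubstrate reagent, pre-incubated 5 h, then given 23 nL of compound in DMSO. Incubation at 37 C for 40 h, with luminescence from viable-cell-reduced substrate read repeatedly from 0 h.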

Assay [5] can be described thus: A CellTox Green Cytotoxicity Assay to monitor cytotoxicity in HEK293 cells - 24 hour (AID 1224875). For activity change: series mostly up to about 77 µM. Note: nearly all actives have a fitted effect of over 45% in size. Summed up:
(§2)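 HEK293 cells, 600/well, were preincubated 5 hours and then exposed to compounds at 37 C for up to 40 hours. A cell-impermeant cyanine dye staining dead-cell DNA was read by fluorescence at 0, 8, 16, 24, 32 and 40 h time points.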

Assay [6] in a line: qHTS RealTime-Glo MT Cell Viability Assay in HepG2 cells - 32 hour (AID 1224877). Note: nearly all actives have a fitted effect of over 55% in size. Summed up: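 Real-time, nonlytic viability: 600 HepG2 cells/well mixed with NanoLuc enzyme plus prosubstrate; 5 h settle, compound (DMSO) added by pintool; luminescence monitored over 40 h at 37 C.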
A short description of assay [7]: A CellTox Green Cytotoxicity Assay to monitor cytotoxicity in HepG2 cells - 24 hour (AID 1224878). Note: nearly all actives have a fitted effect of over 45% in size. Summed up: (§3)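 HepG2 cells, 600/well, preincubated 5 h with CellTox Green dye, then exposed to Tox21 compounds in DMSO at 37 C for up to 40 h. Dead-cell DNA fluorescence read at the indicated time point.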
The nature of assay [8]: A CellTox Green Cytotoxicity Assay to monitor cytotoxicity in HepG2 cells - 40 hour (AID 1224879). Note: nearly all actives have a fitted effect of over 40% in size. The procedure, abridged:
as §3

The nature of assay [9]: A CellTox Green Cytotoxicity Assay to monitor cytotoxicity in HepG2 cells - 16 hour (AID 1224876). Note: nearly all actives have a fitted effect of over 45% in size. The procedure, abridged: as §3
Assay [10] is described as follows: A CellTox Green Cytotoxicity Assay to monitor cytotoxicity in HEK293 cells - 40 hour (AID 1224871). Note: nearly all actives have a fitted effect of over 45% in size. The procedure, abridged:
as §2

Results filed as inconclusive are left out. Values without a mark were called inactive. Calls of active or inactive are those of the source. Calls come from the whole dose curve; as a rule, active = well fitted curve in the direction sought with a large enough effect in the repeat runs; inconclusive = weak or mixed curves; inactive = no such curve, though single readings can be large; an effect the other way counts as inactive or inconclusive.
% is set by controls: 0 for no effect and ±100 for the full control effect; potency is the fitted concentration of half-maximal effect.

For the compound `COc1ccc(C2C(=O)c3ccccc3C2=O)cc1`, the Potency result in [1], in assay [2], in assay [3], in [5], in assay [6] and in assay [7] was “inactive” in each case. Besides, in assay [8], the Potency entry is “inactive”. For the same compound, in assay [4], the max response was 4.61%.

Turning to `O=C(O)CCC(=O)OC[C@@H](NC(=O)C(Cl)Cl)[C@H](O)c1ccc([N+](=O)[O-])cc1`, the Potency entry in assay [1], in [2], in assay [3] and in assay [6] was “inactive” each time. Besides, the max response in [4] was 5.1%. The Potency in assay [7] and in assay [8] was 19 µM (active) each time.

`CNCc1ccc(NC(=O)c2c[nH]c3c2C(=O)CCC3)cc1`: the Potency entry in [1], in [5], in [9], in [6], in assay [7] and in assay [8] was “inactive” in each case.

With `C=Cc1ccc(OC(C)=O)cc1`, the Potency entry in assay [1], in [2], in assay [3], in assay [5], in assay [6] and in assay [7] was “inactive” throughout. Besides, the Potency entry in assay [8] is “inactive”. For the same compound, the max response in assay [4] is 18.3%.

Regarding `COc1ccc(N)c([N+](=O)[O-])c1`, the Potency entry in assay [1], in [2], in assay [3], in [6], in assay [7] and in assay [8] was “inactive” each time. Moreover, in [4], the max response was -15.1%.

In the case of `Nc1cccc2c(N)cccc12`, the Potency result in assay [10], in assay [5], in assay [9], in [6] and in assay [7] was “inactive” in each case.

Consider `Cc1c(C2(c3cc(Br)c(O)c(Br)c3C)OS(=O)(=O)c3ccccc32)cc(Br)c(O)c1Br`, for which the Potency entry in assay [1], in [2], in [3], in assay [9], in assay [6] and in [7] was “inactive” throughout. In addition, the Potency entry in assay [8] is “inactive”. Also, in assay [4], the max response was -21.5%.

On to `CC1CCc2nccnc21` (stereo not drawn), for which the Potency result in assay [1], in assay [2], in assay [3], in assay [5] and in [6] was “inactive” in each case. In assay [4], the max response is -2.75%.

Turning to `CN1CCCN(C(c2ccccc2)c2ccc(Cl)cc2)CC1` (stereo not drawn), the Potency entry in [2] and in assay [3] was “inactive” in each case. The values for the Potency in assay [5], in assay [9] and in assay [8] were 23.9 µM (active), 23.9 µM (active) and 21.3 µM (active), respectively.

For `O=c1[nH][nH]c(=O)c2cc([N+](=O)[O-])ccc12`, the Potency entry in [1], in [2], in [3], in [9], in [6] and in assay [8] was “inactive” in each case. Besides, the max response in [4] is -11.6%.

Regarding `CNC1CCCN(c2c(F)cc3c(=O)c(C(=O)O)cn(C4CC4)c3c2OC)C1` (stereo not drawn), the Potency entry in assay [1], in assay [2], in assay [3], in [9], in [6] and in assay [8] was “inactive” throughout. Moreover, the max response in assay [4] is -1.56%.

As for `CC(C)COC(=O)c1ccc(O)cc1`, the Potency result in assay [1], in assay [3] and in [6] was “inactive” each time.

On to `COC(=O)C1=C(C)NC(C)=C(C(=O)OC(C)(C)CN(C)CCC(c2ccccc2)c2ccccc2)C1c1cccc([N+](=O)[O-])c1` (stereo not drawn), for which the Potency entry in assay [10], in assay [2], in assay [5], in [9] and in [7] was “inactive” each time. Further, in assay [4], the max response is -18%.

For the compound `Cc1cccc(C)c1NC(=O)c1cc(S(N)(=O)=O)c(Cl)cc1O`, the Potency entry in [1], in assay [2], in [3], in assay [5], in assay [9] and in [7] was “inactive” each time. Further, the Potency result in [8] was “inactive”.

Regarding `CC/C=C\C/C=C\C/C=C\CCCCCCCC(=O)OCC`, the Potency entry in assay [1], in [2], in assay [5], in assay [9], in assay [6] and in [7] was “inactive” throughout. The Potency result in [8] was “inactive”. Also, in assay [4], the max response is -15.2%.

For `CCCCCCCC(=O)Oc1c(Br)cc(C#N)cc1Br`, the Potency result in assay [1], in [5], in [6], in assay [7] and in assay [8] was “inactive” each time. The Potency in [2] and in assay [4] was 38.8 µM (active) in each case.

As for `CC(C)CC(O)CC(C)C`, the Potency entry in [1], in assay [2], in [3], in assay [6], in [7] and in assay [8] was “inactive” throughout. In assay [4], the max response was 2.3%.

Regarding `O=C1c2ccccc2C(=O)c2c(O)ccc(O)c21`, the Potency entry in assay [1], in assay [2], in assay [3] and in assay [6] was “inactive” in each case. In addition, the max response in assay [4] was 5.32%. In addition, the Potency in [9], in assay [7] and in assay [8] was 24.5 µM (active) throughout.

With `CCC(Cl)CC(Cl)C(Cl)C(Cl)C(Cl)C(C)Cl` (stereo not drawn), the activity change, negative = cytotoxic was -0.479% [at 15.8 µM] in assay [1] and -0.891% [at 15.8 µM] in [6]. Besides, the viability change, negative = cytotoxic in assay [3] is 0.0251% [at 15.8 µM]. Moreover, the cytotoxicity increase in assay [9] was 7.76% [at 15.8 µM]; in assay [8], 0.801% [at 15.8 µM]. Also, the cytotoxicity in assay [7] is 2.51% [at 15.8 µM].

For `CCOc1ncc(F)c(=O)[nH]1`, the Potency result in assay [1], in assay [2], in assay [3], in assay [5], in [6] and in [7] was “inactive” throughout. Moreover, the max response in [4] is -0.726%.

As for `c1ccc(CCCc2ccncc2)cc1`, the Potency result in [1], in [3] and in assay [6] was “inactive” throughout. Further, in assay [4], the max response was -19.7%. For the same compound, the Potency in [9] was 12.3 µM (active).

For the compound `O=C(/C=C/c1ccc([N+](=O)[O-])cc1)c1ccccc1`, the Potency was 17.4 µM (active) in [10]; 24.6 µM (active) in assay [2]; 24.6 µM (active) in [4]; 21.9 µM (active) in [9]; 21.9 µM (active) in [7]. Also, the Potency result in assay [3] is “inactive”.

With `CCCC(=O)OC(=O)CCC`, the Potency entry in assay [1], in [2], in assay [3], in [5], in assay [9] and in [7] was “inactive” throughout.

Regarding `O=[N+]([O-])C1(Br)COCOC1`, the Potency in [1] is 49 µM (active); in [2], 38.9 µM (active); in [3], 54.9 µM (active); in assay [4] it was 34.7 µM (active); in assay [5] it was 54.9 µM (active); in assay [6] it was 49 µM (active).

Turning to `Oc1ccc2c(c1)Cc1ccccc1-2`, the Potency result in assay [1] and in assay [5] was “inactive” each time. Also, the Potency in assay [2] is 21.9 µM (active); in assay [4], 19.5 µM (active).

On to `CC(C)c1ccc(C(=O)N=C(N)N)cc1S(C)(=O)=O`, for which the Potency result in assay [1], in [2], in assay [3], in assay [6], in assay [7] and in assay [8] was “inactive” throughout. Also, the max response in assay [4] was 18.4%.

`COc1cc(NS(=O)(=O)c2ccc(N)cc2)nc(C)n1`: the Potency result in [1], in assay [2], in assay [9], in assay [6], in [7] and in assay [8] was “inactive” each time. For the same compound, the max response in assay [4] was 9.67%.

On to `CC(C)N(C)C`, for which the Potency result in assay [1], in assay [2], in assay [5], in assay [9], in assay [6] and in assay [7] was “inactive” each time. In addition, in [4], the max response is 0.0453%.

Take `C[C@@H]1[C@H](O)[C@@H](C)/C=C/C=C\C=C\C=C\C=C\C=C\C=C\[C@H](O[C@@H]2O[C@H](C)[C@@H](O)[C@H](N)[C@@H]2O)C[C@@H]2O[C@](O)(C[C@@H](O)C[C@@H](O)[C@H](O)CC[C@@H](O)C[C@@H](O)CC(=O)O[C@H]1C)C[C@H](O)[C@H]2C(=O)O` (stereo in doubt): the Potency entry in [1], in assay [2], in assay [9], in [6], in assay [7] and in [8] was “inactive” in each case. For the same compound, the max response in [4] was -0.557%.

These data come from PubChem BioAssay (Tox21).
